The values that follow come from the supplement of paper PMC6555819.

Assay in all cases: PBM binding z-score (relative to random genomic background probes); higher = stronger binding; sequences stand for … in GC…GCGATTGACAGCGTAGAATGAAGG
For assay [1], the system named is FXR:RXRa (NR concentration 270 nM, RXRa partner concentration 90 nM). The method in brief: (§1)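 Ligand-free nuclear receptor dimers were applied to custom Agilent 4×180K protein-binding microarrays whose double-stranded probes carried direct-repeat seeds, single-nucleotide variants, half-site ablations and random human genomic background sequences in 34-nt variable regions. Incubation lasted 1 h. Binding z-scores were computed against the random background probes from regression-normalized fluorescence.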

For assay [2], the system named is LXRa:RXRa (NR concentration 270 nM, RXRa partner concentration 90 nM). The method in brief: as §1
The subject of assay [3] is LXRa homodimer (NR concentration 270 nM). The method in brief:
as §1

The test system of assay [4] is LXRb:RXRa (NR concentration 270 nM, RXRa partner concentration 90 nM). Put shortly:
as §1

In assay [5] the test system is LXRb homodimer (NR concentration 270 nM). Put shortly: as §1
Assay [6] relates to PPARa:RXRa (NR concentration 270 nM, RXRa partner concentration 90 nM). The method in brief:
as §1

The subject of assay [7] is PPARg:RXRa (NR concentration 180 nM, RXRa partner concentration 90 nM). Put shortly: as §1
For assay [8], the system named is PPARg:RXRa 270nM:90nM, anti-RXR (NR concentration 270 nM, RXRa partner concentration 90 nM). Put shortly:
as §1

Assay [9] has as its system PPARg:RXRa 30nM:10nM, anti-RXR (NR concentration 30 nM, RXRa partner concentration 10 nM). The method in brief:
as §1

In assay [10] the test system is PPARg:RXRa 90nM:30nM, anti-RXR (NR concentration 90 nM, RXRa partner concentration 30 nM). Put shortly:
as §1

The subject of assay [11] is PPARg:RXRa DBDmut IVT, anti-RXR (DBD mutation: RXRa K156A/R161A, NR concentration 270 nM, RXRa partner concentration 90 nM). The method in brief: as §1
For assay [12], the system named is PPARg:RXRa IVT, anti-PPARg (NR concentration 270 nM, RXRa partner concentration 90 nM). The method in brief:
as §1

Assay [13] deals with PPARg DBDmut:RXRa IVT, anti-PPARg (DBD mutation: PPARg1 K132A/R137A, NR concentration 270 nM, RXRa partner concentration 90 nM). Put shortly:
as §1

Assay [14] deals with PPARg DBDmut IVT, anti-PPARg (DBD mutation: PPARg1 K132A/R137A, NR concentration 270 nM). The method in brief:
as §1

Assay [15] concerns PPARg homodimer (NR concentration 180 nM). Put shortly: as §1
Assay [16] deals with PXR:RXRa (NR concentration 270 nM, RXRa partner concentration 90 nM). The method in brief:
as §1

Assay [17] has as its system PXR homodimer (NR concentration 270 nM). Put shortly:
as §1

For assay [18], the system named is RARa:RXR (NR concentration 270 nM, RXRa partner concentration 90 nM). Put shortly:
as §1

Assay [19] concerns RARa homodimer (NR concentration 270 nM). Put shortly:
as §1

Assay [20] has as its system RARb:RXRa (NR concentration 270 nM, RXRa partner concentration 90 nM). Put shortly:
as §1

As to CCGACTGGGGCATGAGGTTACCATAAGCCAGCCC, the PBM binding z-score in assay [1] was 0.319; in [2], 1.56; in [3], -0.254; in assay [4], 0.386; in assay [5] it was -1.09; in assay [6], 1.72. In addition, the PBM binding z-score is 2.04 in assay [7]; 2.41 in assay [8]; 0.402 in assay [9]; 1.62 in [10]; 3.01 in assay [11]; 3.6 in assay [12]. Besides, the PBM binding z-score was -1.07 in [13]; -0.773 in [14]; 0.383 in assay [15]; 0.287 in [16]; -0.219 in [17]; 1.06 in [18]. Besides, the PBM binding z-score in assay [19] is -0.49; in assay [20] it was 1.42.

Regarding ATACCAAGGTGATCGTGAGGTCGTAGATACTAAC, the PBM binding z-score is 1.57 in [1]; 1.07 in assay [2]; 0.236 in assay [3]; 0.929 in [4]; -0.173 in [5]; 1.73 in assay [6]. The PBM binding z-score in assay [7] is 0.732; in [8], 0.484; in assay [9], -0.23; in assay [10], -0.092; in [11] it was 0.0521; in assay [12] it was 1.54. In addition, the PBM binding z-score in [13] is 0.536; in [14], 0.745; in assay [15], 0.811; in assay [16], 2.2; in [17], 0.811; in assay [18], 2.21. Further, the PBM binding z-score is 0.262 in assay [19] and 1.33 in assay [20].

As for CAAACGAGGGCATGAGTTGATAGCAAATGCCGAT, the PBM binding z-score in assay [1] is 0.718; in assay [2], 0.454; in assay [3], -0.447; in [4] it was 0.313; in [5], -0.289; in assay [6], 1.86. Besides, the PBM binding z-score is 1.7 in [7]; 1.88 in assay [8]; 0.402 in assay [9]; 1.12 in [10]; 2.71 in [11]; 2.88 in assay [12]. In addition, the PBM binding z-score is 0.524 in assay [13]; -0.353 in assay [14]; 0.909 in [15]; 0.572 in assay [16]; -0.0239 in assay [17]; 0.752 in [18]. In addition, the PBM binding z-score in assay [19] was -0.274; in assay [20], 2.24.

Turning to GTGACTGGGGCATCAGCAGGTTACCATAACTTAA, the PBM binding z-score in [1] is 0.0842; in assay [2] it was 0.236; in assay [3], -0.049; in assay [4], 0.942; in assay [5] it was -0.399; in assay [6], 1.75. In addition, the PBM binding z-score in assay [7] stood at 1.86; in [8], 1.89; in [9] it was 0.217; in assay [10] it was 0.996; in [11], 4.3; in assay [12] it was 4.9. The PBM binding z-score in assay [13] amounted to 0.566; in assay [14], 0.266; in [15] it was 0.222; in assay [16], 0.254; in assay [17], 0.042; in [18] it was 0.669. In addition, the PBM binding z-score in assay [19] was -0.0196; in assay [20], 1.09.

Turning to TCATATAGGAAATACAGGTGAAAGTCGGCATCTA, the PBM binding z-score was 1.36 in [1]; 1.32 in assay [2]; 0.335 in assay [3]; 1.27 in assay [4]; 0.00276 in assay [5]; 1.6 in assay [6]. Moreover, the PBM binding z-score came to 1.1 in assay [7]; 2.77 in assay [8]; 4.7 in [9]; 3.66 in assay [10]; 3.01 in [11]; 1.27 in assay [12]. Moreover, the PBM binding z-score in assay [13] was 1.58; in assay [14] it was 0.426; in assay [15], 1.31; in [16], 0.596; in assay [17], 0.578; in assay [18], 0.964. Also, the PBM binding z-score in assay [19] came out at 1.97; in [20] it was 0.372.

Take CCCCGGAGGACAACAGGAGGTCAGAGCTGCCAGA: the PBM binding z-score in assay [1] is 1.51; in assay [2], 2.55; in assay [3], 2.5; in assay [4] it was 1.75; in assay [5] it was -0.479; in assay [6], 2.24. The PBM binding z-score in [7] is 0.602; in [8], 0.469; in [9], -0.809; in assay [10], -0.262; in assay [11], -0.654; in assay [12] it was 0.373. Moreover, the PBM binding z-score in assay [13] is -1.55; in assay [14] it was -1.4; in assay [15] it was 2.15; in [16], 2.19; in assay [17] it was 0.777; in [18], 2.7. The PBM binding z-score in assay [19] turned out to be 0.677; in assay [20], 2.86.

On to ATATGTAGGTTAGCTGGGGTCATTGAGACTAGGC, for which the PBM binding z-score in [1] was found to be 4.97; in assay [2] it was 5.62; in assay [3], 2.48; in assay [4] it was 4.62; in [5] it was 1.35; in [6] it was 5.24. Besides, the PBM binding z-score in [7] stood at 5.52; in assay [8], 5.03; in assay [9], 2.46; in assay [10] it was 4.26; in assay [11] it was 6.54; in assay [12], 6.07. Moreover, the PBM binding z-score in assay [13] was 2.23; in [14], 1.29; in assay [15], 2.75; in [16], 6.11; in assay [17], 3.42; in assay [18], 5.49. Besides, the PBM binding z-score came out at 0.751 in assay [19] and 2.9 in assay [20].
